Assay results from PubChem BioAssay (EPA / NIEHS).
Results filed as inconclusive are left out. The source made the active and inactive calls. How the source made its calls, unless noted: active means hit-call score of the fitted dose curve at least 0.9, where 1 is the maximum; inactive means score below 0.9.

How the values were obtained:
[1] = BSK_4H_Eotaxin3: BioMAP Diversity Plus: 4H Assay for Eotaxin 3 Biomarker Activity (AID 2283000); details: primary human endothelial cells (HUVEC); actives raise or lower the signal
Summary of the method: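 Endothelial primary cells (human umbilical vein) exposed to compound for 24 h. ELISA detection of Eotaxin-3.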

[2] = target: human Peroxisome Proliferator-activated Receptor alpha (PPARa), PPARA (gene 5465) (UniProt Q07869); assay: ATG_PPARa_TRANS: Attagene TRANS-FACTORIAL HepG2 Assay for human Peroxisome Proliferator-activated Receptor alpha (PPARa) (AID 2283001; active means hit-call score of the fitted dose curve at least 0.9, where 1 is the maximum)
Summary of the method: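 Measures transcriptional activity of an exogenous chimeric PPARa-Gal4 protein in transiently transfected HepG2 cells after 24 h dosing. Reporter mRNA quantified via RT-PCR and capillary electrophoresis; DMSO served as negative control.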

[3] = target: human Peroxisome Proliferator-activated Receptor delta (PPARd), PPARD (gene 5467) (UniProt Q03181); assay: ATG_PPARd_TRANS: Attagene TRANS-FACTORIAL HepG2 Assay for human Peroxisome Proliferator-activated Receptor delta (PPARd) (AID 2283002; active means hit-call score of the fitted dose curve at least 0.9, where 1 is the maximum)
Summary of the method: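 Read-out: reporter mRNA induction, quantified by fluorescent RT-PCR products resolved by capillary electrophoresis. Human HepG2 liver cells carried transiently transfected Gal4-UAS reporter constructs with chimeric NR-Gal4 fusions. Cells were dosed for 24 h; DMSO served as baseline.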

[4] = read-out: Intercellular Adhesion Molecule 1 (ICAM1), ICAM1 (gene 3383); assay: BSK_3C_ICAM1: BioMAP Diversity Plus: 3C Assay for Intercellular Adhesion Molecule 1 (ICAM1) Biomarker Activity (AID 2283003); details: primary human endothelial cells (HUVEC); actives raise or lower the signal
Summary of the method: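 Human vascular endothelial primary cells, 3C conditions, 24 h treatment. ICAM-1 by ELISA.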

[5] = BSK_3C_Proliferation: Cell Proliferation Assessment in the BioMAP Diversity Plus: 3C Assay (AID 2283006); details: primary human endothelial cells (HUVEC)
Summary of the method: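 Proliferation of human vascular endothelial primary cells after 48 h dosing, quantified as SRB-stained protein at 560 nm relative to DMSO.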

[6] = target: Nuclear receptor subfamily 1 group I member 2 (Homo sapiens) (UniProt O75469); assay: ATG_PXR_TRANS: Attagene TRANS-FACTORIAL HepG2 Assay for human Pregnane X Receptor (PXR) (AID 2283008; active means hit-call score of the fitted dose curve at least 0.9, where 1 is the maximum)
Summary of the method: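 Fluorescence intensity of FAM-labelled, HpaI-digested reporter amplicons, separated by capillary electrophoresis, quantifies induction. HepG2 cells with PXR-Gal4 trans-reporter system were exposed 24 h; DMSO defines baseline.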

[7] = target: human RAR-related Orphan Receptor gamma (RORg), RORC (gene 6097) (UniProt P51449); assay: ATG_RORg_TRANS: Attagene TRANS-FACTORIAL HepG2 Assay for human RAR-related Orphan Receptor gamma (RORg) (AID 2283011; active means hit-call score of the fitted dose curve at least 0.9, where 1 is the maximum)
Summary of the method: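 Activity is scored as increase in GAL4-UAS reporter mRNA over DMSO, detected by fluorescent RT-PCR and capillary electrophoresis in HepG2 cells transiently expressing a RORg-Gal4 chimera, 24 h after dosing.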

[8] = target: Retinoic acid receptor RXR-alpha (Homo sapiens) (UniProt P19793); assay: ATG_RXRa_TRANS: Attagene TRANS-FACTORIAL HepG2 Assay for human Retinoid X Receptor alpha (RXRa) (AID 2283012; active means hit-call score of the fitted dose curve at least 0.9, where 1 is the maximum)
Summary of the method: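 Cells (HepG2) carried transiently transfected GAL4-responsive reporter units. Following a 24 h chemical incubation, reporter mRNA induction was read via RT-PCR fragment analysis; DMSO served as negative control and baseline.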

[9] = target: human Retinoid X Receptor beta (RXRb), RXRB (gene 6257) (UniProt P28702); assay: ATG_RXRb_TRANS: Attagene TRANS-FACTORIAL HepG2 Assay for human Retinoid X Receptor beta (RXRb) (AID 2283013; active means hit-call score of the fitted dose curve at least 0.9, where 1 is the maximum)
Summary of the method: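 Multiplexed TRANS reporter assay in HepG2; 24 h dosing; reporter mRNA by RT-PCR/CE fluorescence; gain-of-signal relative to DMSO.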

[10] = target: human Thyroid Receptor alpha (THRa1), THRA (gene 7067) (UniProt P10827); assay: ATG_THRa1_TRANS: Attagene TRANS-FACTORIAL HepG2 Assay for human Thyroid Receptor alpha (THRa1) (AID 2283014; active means hit-call score of the fitted dose curve at least 0.9, where 1 is the maximum)
Summary of the method: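 First, HepG2 cells receive multiple GAL4-UAS reporter units and the chimeric receptor. They are then dosed for 24 h, after which RNA is reverse-transcribed, amplified, labelled, HpaI-cut and sized by capillary electrophoresis; gain relative to DMSO is scored.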

[11] = read-out: E-selectin (Homo sapiens) (UniProt P16581); assay: BSK_3C_Eselectin: BioMAP Diversity Plus: 3C Assay for Eselectin Biomarker Activity (AID 2283015); details: primary human endothelial cells (HUVEC); actives raise or lower the signal;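 further: cell surface E-selectin protein quantified by ELISA 24 h after dosing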
Summary of the method: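 Human vascular endothelium from umbilical vein is exposed to test chemicals for 24 h. E-selectin levels are read by ELISA and compared with DMSO controls.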

[12] = read-out: Interleukin-1 alpha (IL1a), IL1A (gene 3552); assay: BSK_BE3C_IL1a: BioMAP Diversity Plus: BE3C Assay for Interleukin-1 alpha (IL1a) Biomarker Activity (AID 2283016); details: primary human bronchial epithelial cells; actives raise or lower the signal
Summary of the method: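 Cultures of primary human bronchial epithelial cells receive test chemical. After 24 h, IL-1a is quantified by ELISA, while parallel wells are fixed in TCA and SRB-stained for total protein. Changes in either direction are fitted relative to DMSO.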

[13] = read-out: Monocyte Chemoattractant Protein-1 (MCP1), CCL2 (gene 6347); assay: BSK_3C_MCP1: BioMAP Diversity Plus: 3C Assay for Monocyte Chemoattractant Protein-1 (MCP1) Biomarker Activity (AID 2283017); details: primary human endothelial cells (HUVEC); actives raise or lower the signal
Summary of the method: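 Endothelial cells from human umbilical vein are dosed with chemical, cultured 24 h, then assayed for MCP-1 by ELISA; both increases and decreases are modelled against DMSO controls.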

[14] = read-out: Monocyte Chemoattractant Protein-1 (MCP1), CCL2 (gene 6347); assay: BSK_4H_MCP1: BioMAP Diversity Plus: 4H Assay for Monocyte Chemoattractant Protein-1 (MCP1) Biomarker Activity (AID 2283018); details: primary human endothelial cells (HUVEC); actives raise or lower the signal
Summary of the method: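 Readout: MCP-1 ELISA on compound-treated HUVEC, sampled 24 h post-dosing. Baseline and negative control DMSO; bidirectional fit. Overt toxicity checked alongside by sulforhodamine B protein staining at time of biomarker measurement.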

[15] = read-out: Human Leukocyte Antigen - DR isotype (HLADR), HLA-DRA (gene 3122); assay: BSK_3C_HLADR: BioMAP Diversity Plus: 3C Assay for Human Leukocyte Antigen - DR isotype (HLADR) Biomarker Activity (AID 2283019); details: primary human endothelial cells (HUVEC); actives raise or lower the signal;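 further: ELISA of cell-surface HLA-DR on HUVEC 24 h after dosing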
Summary of the method: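 Endothelial cells from human umbilical vein are treated with test chemical; after 24 h, HLA-DR levels are measured by ELISA. Data are fitted in both directions using DMSO as the baseline.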

[16] = target: human Retinoic Acid Receptor beta (RARb), RARB (gene 5915) (UniProt P10826); assay: ATG_RARb_TRANS: Attagene TRANS-FACTORIAL HepG2 Assay for human Retinoic Acid Receptor beta (AID 2283004; active means hit-call score of the fitted dose curve at least 0.9, where 1 is the maximum)
Summary of the method: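 HepG2, transient MRTU transfection, NR–Gal4 chimera, 24 h treatment; RT-PCR plus CE fluorescence detection of reporter mRNA; gain of signal vs DMSO.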

[17] = target: Retinoic acid receptor alpha (Homo sapiens) (UniProt P10276); assay: ATG_RARa_TRANS: Attagene TRANS-FACTORIAL HepG2 Assay for human Retinoic Acid Receptor alpha (RARa) (AID 2283005; active means hit-call score of the fitted dose curve at least 0.9, where 1 is the maximum)
Summary of the method: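 HepG2 transiently transfected with multiplex GAL4-UAS reporter units including a human RARa–GAL4 chimera; 24 h compound exposure. Reporter mRNA quantified by RT-PCR, 6-FAM labeling and capillary electrophoresis; gain of signal versus DMSO.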

[18] = target: Peroxisome proliferator-activated receptor gamma (Homo sapiens) (UniProt P37231); assay: ATG_PPARg_TRANS: Attagene TRANS-FACTORIAL HepG2 Assay for human Peroxisome Proliferator-activated Receptor-gamma (PPARg) (AID 2283007; active means hit-call score of the fitted dose curve at least 0.9, where 1 is the maximum)
Summary of the method: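 HepG2 cells are transiently transfected with GAL4-UAS reporter units driven by chimeric NR-Gal4 fusions and dosed for 24 h. Reporter mRNA is quantified by RT-PCR, 6-FAM labelling, HpaI digestion and capillary electrophoresis. Induction is scored against DMSO.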

[19] = target: human Retinoic Acid Receptor gamma (RARg), RARG (gene 5916) (UniProt P13631); assay: ATG_RARg_TRANS: Attagene TRANS-FACTORIAL HepG2 Assay for human Retinoic Acid Receptor gamma (RARg) (AID 2283009; active means hit-call score of the fitted dose curve at least 0.9, where 1 is the maximum)
Summary of the method: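 HepG2, RARg-GAL4 TRANS system, 24 h exposure; reporter mRNA by RT-PCR + CE fluorescence; increase over DMSO.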

[20] = target: human RAR-related Orphan Receptor beta (RORb), RORB (gene 6096) (UniProt Q92753); assay: ATG_RORb_TRANS: Attagene TRANS-FACTORIAL HepG2 Assay for human RAR-related Orphan Receptor beta (RORb) (AID 2283010; active means hit-call score of the fitted dose curve at least 0.9, where 1 is the maximum)
Summary of the method: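 In this TRANS-format test, human HepG2 cells express chimeric NR-Gal4 fusion proteins driving GAL4-UAS reporters. After 24 h dosing, reporter transcripts are measured by fluorescent RT-PCR/capillary electrophoresis, with DMSO as negative control.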

Measured: AC50

Nuclear receptor subfamily 1 group I member 2 (Homo sapiens), sequence (O75469 whole entry, looked up, the tested form may be a part): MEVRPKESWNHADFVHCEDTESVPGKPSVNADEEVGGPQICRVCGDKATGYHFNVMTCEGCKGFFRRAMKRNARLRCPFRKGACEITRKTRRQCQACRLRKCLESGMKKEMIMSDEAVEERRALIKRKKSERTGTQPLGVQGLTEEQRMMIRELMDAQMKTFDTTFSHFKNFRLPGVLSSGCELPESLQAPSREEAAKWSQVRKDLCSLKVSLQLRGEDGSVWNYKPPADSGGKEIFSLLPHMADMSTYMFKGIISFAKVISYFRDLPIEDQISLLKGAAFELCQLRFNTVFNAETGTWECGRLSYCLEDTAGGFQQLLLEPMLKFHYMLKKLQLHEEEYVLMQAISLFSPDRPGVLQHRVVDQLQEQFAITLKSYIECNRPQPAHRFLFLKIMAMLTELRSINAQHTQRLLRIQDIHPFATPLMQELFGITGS
Retinoic acid receptor RXR-alpha (Homo sapiens), sequence (P19793 whole entry, looked up, the tested form may be a part): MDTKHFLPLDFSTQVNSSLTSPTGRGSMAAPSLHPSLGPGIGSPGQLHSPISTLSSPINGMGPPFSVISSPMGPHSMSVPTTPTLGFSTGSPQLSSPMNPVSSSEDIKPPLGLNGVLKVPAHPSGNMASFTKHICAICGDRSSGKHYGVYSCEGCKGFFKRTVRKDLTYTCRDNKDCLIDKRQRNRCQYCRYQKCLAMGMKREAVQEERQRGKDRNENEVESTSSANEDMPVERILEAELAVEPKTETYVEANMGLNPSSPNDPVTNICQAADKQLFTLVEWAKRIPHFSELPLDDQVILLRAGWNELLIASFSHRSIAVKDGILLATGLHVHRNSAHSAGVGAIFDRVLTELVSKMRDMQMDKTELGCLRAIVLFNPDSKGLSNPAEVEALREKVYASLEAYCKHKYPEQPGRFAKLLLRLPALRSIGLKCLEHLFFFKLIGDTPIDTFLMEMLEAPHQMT
human RAR-related Orphan Receptor gamma (RORg), RORC (gene 6097), sequence (P51449 whole entry, looked up, the tested form may be a part): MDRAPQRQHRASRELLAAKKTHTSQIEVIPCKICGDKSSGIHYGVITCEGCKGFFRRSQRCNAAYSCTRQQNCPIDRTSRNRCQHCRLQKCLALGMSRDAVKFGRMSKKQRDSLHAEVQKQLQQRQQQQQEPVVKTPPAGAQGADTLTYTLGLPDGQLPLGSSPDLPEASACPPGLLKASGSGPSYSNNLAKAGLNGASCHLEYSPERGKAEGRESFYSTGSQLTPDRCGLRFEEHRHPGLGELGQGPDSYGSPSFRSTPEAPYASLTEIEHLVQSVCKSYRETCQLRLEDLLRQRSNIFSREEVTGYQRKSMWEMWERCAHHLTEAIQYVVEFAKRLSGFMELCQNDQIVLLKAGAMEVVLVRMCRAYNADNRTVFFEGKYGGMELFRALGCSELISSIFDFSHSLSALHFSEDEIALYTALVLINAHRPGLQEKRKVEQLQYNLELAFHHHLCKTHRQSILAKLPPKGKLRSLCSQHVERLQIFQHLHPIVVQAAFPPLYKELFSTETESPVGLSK
human Peroxisome Proliferator-activated Receptor alpha (PPARa), PPARA (gene 5465), sequence (Q07869 whole entry, looked up, the tested form may be a part): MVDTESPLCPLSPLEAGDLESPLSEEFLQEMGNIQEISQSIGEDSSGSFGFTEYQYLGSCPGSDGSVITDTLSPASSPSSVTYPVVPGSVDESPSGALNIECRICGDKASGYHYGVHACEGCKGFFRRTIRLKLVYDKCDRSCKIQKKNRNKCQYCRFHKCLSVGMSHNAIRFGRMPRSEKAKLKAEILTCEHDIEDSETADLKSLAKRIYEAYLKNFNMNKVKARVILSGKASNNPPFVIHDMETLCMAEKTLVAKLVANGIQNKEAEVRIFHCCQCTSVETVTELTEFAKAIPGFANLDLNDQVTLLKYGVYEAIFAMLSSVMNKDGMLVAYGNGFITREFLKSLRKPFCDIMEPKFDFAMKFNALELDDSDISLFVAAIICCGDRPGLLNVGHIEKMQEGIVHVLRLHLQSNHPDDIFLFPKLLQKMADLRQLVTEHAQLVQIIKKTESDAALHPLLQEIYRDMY
human Retinoid X Receptor beta (RXRb), RXRB (gene 6257), sequence (P28702 whole entry, looked up): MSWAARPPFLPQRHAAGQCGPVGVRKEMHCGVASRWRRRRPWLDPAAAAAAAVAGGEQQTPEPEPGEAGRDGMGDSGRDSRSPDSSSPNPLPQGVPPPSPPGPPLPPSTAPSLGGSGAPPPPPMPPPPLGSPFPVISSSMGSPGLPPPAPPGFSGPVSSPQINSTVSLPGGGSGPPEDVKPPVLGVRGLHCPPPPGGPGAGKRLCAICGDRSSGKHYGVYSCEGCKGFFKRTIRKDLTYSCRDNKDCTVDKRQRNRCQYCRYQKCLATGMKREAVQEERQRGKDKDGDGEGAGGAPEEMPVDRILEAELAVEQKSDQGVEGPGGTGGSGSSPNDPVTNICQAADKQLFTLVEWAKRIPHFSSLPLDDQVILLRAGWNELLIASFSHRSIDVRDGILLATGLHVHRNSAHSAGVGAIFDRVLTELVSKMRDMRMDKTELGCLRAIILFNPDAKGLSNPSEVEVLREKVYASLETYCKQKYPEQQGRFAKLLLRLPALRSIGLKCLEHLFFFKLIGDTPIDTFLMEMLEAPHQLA
human Peroxisome Proliferator-activated Receptor delta (PPARd), PPARD (gene 5467), sequence (Q03181 whole entry, looked up, the tested form may be a part): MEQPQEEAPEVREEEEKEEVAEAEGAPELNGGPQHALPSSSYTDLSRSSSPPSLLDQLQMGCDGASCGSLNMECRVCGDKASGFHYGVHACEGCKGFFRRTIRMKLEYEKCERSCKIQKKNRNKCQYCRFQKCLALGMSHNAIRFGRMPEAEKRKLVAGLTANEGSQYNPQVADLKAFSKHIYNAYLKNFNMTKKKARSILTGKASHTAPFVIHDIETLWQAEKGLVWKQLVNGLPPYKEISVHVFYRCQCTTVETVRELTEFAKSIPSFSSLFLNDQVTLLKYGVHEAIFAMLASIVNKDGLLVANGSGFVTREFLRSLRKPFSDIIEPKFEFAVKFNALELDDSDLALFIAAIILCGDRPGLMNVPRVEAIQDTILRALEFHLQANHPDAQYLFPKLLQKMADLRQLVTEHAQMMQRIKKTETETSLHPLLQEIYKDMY
E-selectin (Homo sapiens), sequence (P16581 whole entry, looked up): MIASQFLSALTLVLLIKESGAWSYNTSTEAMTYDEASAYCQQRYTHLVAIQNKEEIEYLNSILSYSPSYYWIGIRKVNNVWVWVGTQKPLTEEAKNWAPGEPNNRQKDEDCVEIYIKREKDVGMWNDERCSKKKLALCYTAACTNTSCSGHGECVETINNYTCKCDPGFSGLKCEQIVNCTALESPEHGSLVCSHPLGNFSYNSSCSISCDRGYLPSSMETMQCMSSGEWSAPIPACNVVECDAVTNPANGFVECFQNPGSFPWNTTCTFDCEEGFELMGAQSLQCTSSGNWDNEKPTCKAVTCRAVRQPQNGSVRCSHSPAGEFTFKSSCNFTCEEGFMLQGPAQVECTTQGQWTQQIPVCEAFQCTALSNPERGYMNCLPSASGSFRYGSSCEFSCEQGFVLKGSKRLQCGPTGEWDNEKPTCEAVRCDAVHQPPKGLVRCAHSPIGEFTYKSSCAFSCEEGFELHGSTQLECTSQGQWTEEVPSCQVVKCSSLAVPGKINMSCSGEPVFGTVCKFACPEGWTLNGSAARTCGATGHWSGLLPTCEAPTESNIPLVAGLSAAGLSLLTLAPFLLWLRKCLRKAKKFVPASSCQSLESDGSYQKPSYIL
human Thyroid Receptor alpha (THRa1), THRA (gene 7067), sequence (P10827 whole entry, looked up, the tested form may be a part): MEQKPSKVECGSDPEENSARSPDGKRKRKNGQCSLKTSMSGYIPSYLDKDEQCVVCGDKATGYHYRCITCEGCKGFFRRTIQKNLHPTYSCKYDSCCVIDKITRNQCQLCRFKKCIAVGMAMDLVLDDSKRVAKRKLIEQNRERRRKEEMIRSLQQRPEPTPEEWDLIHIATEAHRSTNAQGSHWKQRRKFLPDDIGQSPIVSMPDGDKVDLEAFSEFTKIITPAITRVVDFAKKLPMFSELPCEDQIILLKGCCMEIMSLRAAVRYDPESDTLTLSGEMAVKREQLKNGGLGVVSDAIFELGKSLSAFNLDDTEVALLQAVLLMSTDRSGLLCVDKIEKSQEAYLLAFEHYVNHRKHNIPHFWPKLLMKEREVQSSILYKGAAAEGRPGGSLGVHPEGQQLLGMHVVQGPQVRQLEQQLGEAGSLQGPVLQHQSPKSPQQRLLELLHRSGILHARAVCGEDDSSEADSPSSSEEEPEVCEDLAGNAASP
human Retinoic Acid Receptor gamma (RARg), RARG (gene 5916), sequence (P13631 whole entry, looked up, the tested form may be a part): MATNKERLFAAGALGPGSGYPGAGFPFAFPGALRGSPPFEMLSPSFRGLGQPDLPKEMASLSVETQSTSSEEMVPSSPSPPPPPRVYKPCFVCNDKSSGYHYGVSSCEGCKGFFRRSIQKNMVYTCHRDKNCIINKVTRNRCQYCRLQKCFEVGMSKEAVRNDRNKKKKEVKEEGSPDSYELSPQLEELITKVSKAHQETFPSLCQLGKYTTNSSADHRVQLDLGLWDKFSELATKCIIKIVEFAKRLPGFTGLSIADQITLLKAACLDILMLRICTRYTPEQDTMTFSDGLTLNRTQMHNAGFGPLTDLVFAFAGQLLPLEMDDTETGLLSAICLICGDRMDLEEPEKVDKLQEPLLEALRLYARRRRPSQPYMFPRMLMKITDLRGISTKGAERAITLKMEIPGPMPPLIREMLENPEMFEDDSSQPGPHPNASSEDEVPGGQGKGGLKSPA
human Retinoic Acid Receptor beta (RARb), RARB (gene 5915), sequence (P10826 whole entry, looked up, the tested form may be a part): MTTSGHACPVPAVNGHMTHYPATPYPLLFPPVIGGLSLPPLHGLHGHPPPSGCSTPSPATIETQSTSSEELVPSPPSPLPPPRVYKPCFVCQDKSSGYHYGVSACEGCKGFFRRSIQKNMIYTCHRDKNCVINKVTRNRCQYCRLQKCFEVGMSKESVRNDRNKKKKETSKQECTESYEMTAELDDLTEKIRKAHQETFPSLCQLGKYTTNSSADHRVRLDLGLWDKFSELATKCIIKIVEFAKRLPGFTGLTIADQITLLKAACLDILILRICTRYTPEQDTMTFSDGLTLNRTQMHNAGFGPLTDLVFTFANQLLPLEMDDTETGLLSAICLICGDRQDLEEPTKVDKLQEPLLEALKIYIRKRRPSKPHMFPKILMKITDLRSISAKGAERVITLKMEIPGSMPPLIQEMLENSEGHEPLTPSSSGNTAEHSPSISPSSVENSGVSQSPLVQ

Cc1cc(NC(=O)C(=O)O)cc(C)c1Oc1ccc(O)c2c1CCC2
active: [10] 0.00869 µM
not listed: [16] | [17] | [18] | [19] | [20]
inactive: all other assays above

CCCCN(CCCC)CCCC
not listed: [8] | [10] | [16] | [17] | [18] | [19] | [20]
inactive: all other assays above

CC(=O)Oc1ccccc1C(=O)O
active: [18] 61.7 µM | [8] 127 µM | [9] 8.23 µM
not listed: [3] | [7] | [10] | [20]
inactive: all other assays above

Clc1cc(Cl)c(Cl)cc1Cl
not listed: [7] | [9] | [10] | [16] | [17] | [18] | [20]
inactive: all other assays above

Oc1ccc2ccccc2c1N=Nc1ccccc1
active: [1] 1.7 µM | [9] 6.33 µM
not listed: [3] | [7] | [8] | [18]
inactive: all other assays above

COCCOC[C@H](CC1(C(=O)NC2CCC(C(=O)O)CC2)CCCC1)C(=O)Oc1ccc2c(c1)CCC2 (stereo partly specified)
active: [6] 20.6 µM
not listed: [7] | [9] | [10] | [17] | [18] | [20]
inactive: all other assays above

COc1ccc(C)cc1N
not listed: [6] | [8] | [9] | [17] | [18] | [20]
inactive: all other assays above

Cc1ccc(C)c(C)c1
not listed: [7] | [9] | [10] | [17] | [18] | [20]
inactive: all other assays above

Cc1ccc(C)c(O)c1C
not listed: [7] | [8] | [17] | [18]
inactive: all other assays above
